Compound activity (PubChem BioAssay)
ClpP mod – qHTS Assay for Activators of ClpP | purified B. subtilis ClpP, FRET peptide cleavage, 20 min | Potency, µM (doses to about 57.5 µM), for the others: at the highest dose activity change, negative = active | 1.9% of 340,000 active | AID 651965, 2013; active = well fitted falling curve with a large enough effect; inconclusive = small, poorly fitted or top-dose-only effect; inactive = no such curve, though single readings can be large or run the other way; also: potency is read from the fitted curve at half-maximal effect; the source files actives as falling curves though it sought activators and does not explain the sign; nearly all actives have a fitted effect of over 65% in size
Target sequence (P80244 whole entry, looked up): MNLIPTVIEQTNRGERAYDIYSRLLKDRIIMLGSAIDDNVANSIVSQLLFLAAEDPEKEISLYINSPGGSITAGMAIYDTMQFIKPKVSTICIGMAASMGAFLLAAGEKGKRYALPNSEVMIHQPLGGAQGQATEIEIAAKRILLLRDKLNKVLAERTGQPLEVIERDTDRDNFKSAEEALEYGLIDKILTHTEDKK
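FRET quenching reversal measured ClpP activation: 10 microg/mL B. subtilis ClpP at pH 8 with the FRET-FV decapeptide, read at 430 nm after 320 nm excitation. The 20-min minus 0-min signal was scaled between DMSO/no-enzyme wells and ADEP (5.8 microM final).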
TDP1 cell noCPT – qHTS for Inhibitors of human tyrosyl-DNA phosphodiesterase 1 (TDP1): qHTS in cells in absence of CPT; DT40 Tdp1-/- hTDP1 cells, no CPT, ATP luminescence, 48 h; Potency, µM (doses to about 46.2 µM), without a hit: at the highest dose activity change, negative = growth inhibition, most hits filed as inhibitors; 15% of 420,000 active; AID 686978, 2013; also: potency is read from the fitted curve at half-maximal effect; % is scaled to controls: 0 for no effect and ±100 for the full control effect; nearly all actives have a fitted effect of over 55% in size
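Cells were dispensed at 400 per well, compounds added by pin tool, plates incubated ≥48 hr at 37 °C, then CellTiter-Glo added for 30 min at room temperature before luminescence reading. Line: DT40 Tdp1-/- complemented with hTDP1; camptothecin omitted.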
TDP1 cell CPT – growth inhibition of DT40 Tdp1-/-;hTDP1 cells with camptothecin (screen for TDP1 inhibitors); chicken DT40 Tdp1-/-;hTDP1 cells + 20 nM CPT, ATP luminescence, 48 h; Potency, µM (doses to about 46.2 µM), without a hit: at the top dose activity change, negative = growth inhibition, actives largely listed as inhibitors; 12% of 420,000 active; also: potency is read from the fitted curve at half-maximal effect; % is scaled to controls: 0 for no effect and ±100 for the full control effect; nearly all actives have a fitted effect of over 55% in size
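Chicken DT40 Tdp1-/- cells stably complemented with human TDP1 were seeded at 400 cells/well in medium containing 20 nM camptothecin, exposed to pin-transferred compounds, and grown at 37 °C for at least 48 hr. Viability was read as ATP luminescence.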
DRD3 agonist – agonists of human D3 dopamine receptor. max activation, %. P35462. D3R DiscoveRx beta-arrestin cells, luminescence, 90 min. 0.58% of 410,000 active; in the data active = max activation above about 30%; also: 0% is about no effect
Target sequence (P35462 whole entry, looked up): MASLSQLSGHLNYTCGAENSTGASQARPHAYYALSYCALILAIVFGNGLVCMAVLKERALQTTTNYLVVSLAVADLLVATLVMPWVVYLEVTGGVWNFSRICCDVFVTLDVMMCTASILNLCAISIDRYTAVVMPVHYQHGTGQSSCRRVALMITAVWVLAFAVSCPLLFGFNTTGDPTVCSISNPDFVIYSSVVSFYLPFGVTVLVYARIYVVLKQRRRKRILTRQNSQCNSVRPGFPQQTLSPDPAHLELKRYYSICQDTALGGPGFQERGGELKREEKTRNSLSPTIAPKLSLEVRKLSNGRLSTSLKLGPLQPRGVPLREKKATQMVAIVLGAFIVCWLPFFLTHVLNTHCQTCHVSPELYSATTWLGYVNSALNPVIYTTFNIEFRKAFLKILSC
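Agonist-mode cell screen: cells plated at 1500/well and incubated overnight at 37 °C, then exposed to library compounds for 90 min at 37 °C. Detection reagent was added for 30–60 min at room temperature, and luminescence was read.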
IL-1B inflam inh – blocks inflammasome-driven IL-1 beta release; 4.7% of 360,000 active; activity change, % at 57.5 µM; THP-1 LPS/ATP IL-1B secretion, AlphaLISA, 16 h; hits give low values; AID 743279; in the data active = activity change below about -50%; inconclusive = mostly about -30% to -49%; also: % is scaled to controls: 0 for no effect and ±100 for the full control effect
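THP-1 cells pretreated 1 hr with compounds (up to 57.5 uM final), then stimulated with LPS (250 ng/mL final) plus ATP (1.25 mM final); secreted IL-1B measured by AlphaLISA after 16 hr, decreased signal indicating inhibition.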
DRD3 antagonist – D3 dopamine receptor (human) antagonism; 2.5% of 360,000 active; D3R cells, DiscoveRx beta-arrestin luminescence, antagonist mode; hits give low values; AID 652054; max response, negative = inhibition, %; in the data active = max response below about -50%; inconclusive = no clear call, values can overlap the other calls; also: % is scaled to controls: 0 for no effect and ±100 for the full control effect
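Cells expressing the human receptor were seeded at 1500 cells/well, incubated overnight at 37 degrees C in 5% CO2, then exposed to library compounds with dopamine controls for 90 minutes at 37 degrees C before luminescent detection.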
An asterisk follows results filed as active; ? = inconclusive; . = no result given; ! = not confirmed by another sample. The list is not random: actives were taken first. Their share in the collection is about 21%. Unless noted, calls follow the shape of the dose curve; as a rule, active = well fitted inhibition curve with a large enough effect; inconclusive = small, poorly fitted or top-dose-only effect; inactive = flat fitted curve, though single readings scatter.

SMILES	ClpP mod	TDP1 cell noCPT	TDP1 cell CPT	DRD3 agonist	IL-1B inflam inh	DRD3 antagonist
COc1ccc(-c2nn(Cc3ccccc3)cc2C(=O)NC2CC2)cc1OC	1.0%	13.9%	5.3%	6.3	20.3	-17.6
Cc1ccc(NC(=O)c2cc(-c3ccccc3)n(CCCN3CCOCC3)c2C)cc1	-1.1%	?	-19.9%	-7.5	?	-28.0
COC(=O)C1=C(c2ccc(OCc3ccccc3)cc2)C[C@@H]2CC[C@H]1N2C(=O)NCc1ccc2[nH]ccc2c1	-4.9%	?	?	0.9	-4.1	19.7
COC(=O)N(c1ccccc1)P(=O)(Oc1ccccc1)Oc1ccccc1	-0.3%	?	3.6%	0.8	-10.8	43.6
O[C@@H](Cc1ccncc1)C(Cl)(Cl)Cl	.	-24.1%	-4.3%	.	.	.
CC(C)c1ccc(Cc2cnc(NC(=O)c3ccc4c(c3)CC(c3ccccc3)OC4=O)s2)cc1 (stereo unspecified)	-7.1%	18.4µM*	23.1µM*	16.8	.	.
CC(=O)Nc1cc(-c2ccc(C(=O)NC3CC3)cc2)cn2c(-c3ccc(F)c(Cl)c3)cnc12	-23.4%	14.6µM*	?	21.3	-12.4	65.7
CCCCCCC(C)(C)c1ccc([C@@H]2C[C@H](O)CC[C@@H]2CCCO)c(O)c1	.	2.99µM*	18.8µM*	.	.	.
C[C@@H]1C[C@@H]([C@H](O)CC2CC(=O)NC(=O)C2)C(=O)[C@@H](C)C1	-2.3%	0.164µM*	0.164µM*	6.8	-57.6*	5.4
O=c1c2ccccc2nc(Cc2cccc([N+](=O)[O-])c2)n1-c1ccc(O)cc1	.	?	?	2.8	-13.2	2.5
C/C(=C\[C@@H](N)C(=O)O)CP(=O)(O)O	.	-14.2%	15.8%	.	.	.
CCC(c1nnnn1Cc1ccccc1)N1CCC2(CC1)C(=O)NCN2c1ccccc1 (stereo unspecified)	2.9%	?	?	3.0	17.7	-20.2
COC(=O)C1=C(c2ccc3ccccc3c2)C[C@@H]2CC[C@H]1N2C(=O)NCc1ccc(C(F)(F)F)cc1	-7.7%	?	?	-5.3	?	-29.7
COC(=O)C1=C(c2ccc(F)cc2OCc2ccccc2)C[C@@H]2CC[C@H]1N2C(=O)NCCN1CCOCC1	-2.1%	?	-16.4%	-24.3	7.9	-8.5
CN1CCN(S(=O)(=O)c2ccc(C3CCCCC3)cc2)CC1	?	8.0%	-5.4%	-27.5	-13.4	-18.0
Fc1ccc(N2CCN(c3ncnc4c3nc3n4CCCCC3)CC2)cc1	-15.5%	18.4µM*	-18.7%	7.7	.	.
O=C(CNC(=O)c1cccc(S(=O)(=O)N2CCc3ccccc32)c1)Nc1ccccc1Br	-0.6%	?	?	-2.2	?	?
C/C(=C/CCC(C)[C@H]1CC[C@@]2(C)C3=C(CC[C@]12C)[C@@]1(C)CCC(=O)C(C)(C)[C@@H]1CC3)C(=O)O (stereo partly specified)	-0.7%	?	?	4.7	0.0	?
O=C1CN=C(c2ccccc2Cl)c2cc(Cl)ccc2N1Cc1cccc(Cl)c1	-3.6%	?	20.6µM*	-6.6	.	.
Cn1c(=O)[nH]c2nncnc2c1=O	.	6.2%	-10.2%	-6.9	63.1	2.3
Cc1nc2ccccc2c(=O)n1-c1ccc(Cl)c(Cl)c1	.	?	?	3.6	7.5	5.5
CC(C)CCCC(C)C1CCC2C3CC(O)[C@@]4(O)CC(O)CC[C@@]4(C)C3CC[C@@]12C (stereo partly specified)	.	18.4µM*	?	.	.	.
CCc1ccc(NC(=O)c2ccc(F)c(S(=O)(=O)N3CCc4ccccc4C3)c2)cc1	-20.3%	20.6µM*	?	1.2	.	.
CCc1nnc(NC(=O)CCc2nc(C3=CCN(C)CC3)no2)s1	-4.6%	-16.8%	-8.7%	-6.6	-53.8*	-22.3
Clc1ccc(COC(Cn2ccnc2)c2ccc(Cl)cc2Cl)c(Cl)c1 (stereo unspecified)	-0.7%	14.6µM*	18.4µM*!	46.6*!	?	-7.5
SMILES	ClpP mod	TDP1 cell noCPT	TDP1 cell CPT	DRD3 agonist	IL-1B inflam inh	DRD3 antagonist
CCN(CC)S(=O)(=O)c1ccc2c(c1)c(=O)c(C(=O)NCc1ccccc1OC)cn2C	-3.8%	18.4µM*	23.1µM*	-13.8	.	.
CC(=O)c1ccc2c(c1)N(CCCN(C)C)c1ccccc1S2	0.3%	8.05µM*	?	-95.8	0.0	-107.7*
Cc1ccc(C2CC3CCC(C2)N3Cc2ccccc2F)cc1 (stereo unspecified)	-0.5%	?	?	-9.2	-84.6*	-81.7*
CC(C)CCC[C@@H](C)[C@H]1CC[C@H]2[C@@H]3C(=O)C=C4C[C@@H](O)CC[C@]4(C)[C@H]3CC[C@]12C	-1.2%	?	?	-10.9	18.6	-18.0
O=C(CCc1ccccc1)N1Cc2cc(-c3cccc(F)c3)ccc2-n2nncc2C1	-22.8%	?	?	7.1	-25.1	31.5
COc1ccc(C(=O)N2CCCC2=O)cc1	-2.1%	7.2%	-1.0%	17.4	6.5	0.0
C[C@]12CCC(=O)C[C@@H]1CC[C@@H]1[C@@H]2CC[C@]2(C)[C@@H](O)CC[C@@H]12	-1.1%	-22.2%	9.2%	-2.1	21.7	-0.1
CC(=O)c1c(O)n(-c2cccc(Cl)c2)c(=O)[nH]c1=O (tested in a mixture with another compound)	-1.4%	-15.2%	2.7%	2.7	-9.8	2.3
c1ccc(C(c2ccccc2)c2cccnc2)cc1	.	?	-30.0%	-0.2	-13.1	3.6
Cc1oc(-c2ccc(Cl)cc2)nc1CN1C(=O)CN=C(c2ccccc2)c2ccccc21	0.5%	14.6µM*	?	-3.7	.	.
COC(=O)C1=C(c2cc3ccccc3s2)C[C@@H]2CC[C@H]1N2C(=O)N1CCCC1	1.4%	.	4.61µM*	-7.3	0.0	0.0
O=C(C[C@@H]1NCCC[C@H]1O)Cn1cnc2cc(Br)c(Cl)cc2c1=O	.	-23.5%	-0.6%	-8.3	.	.
COc1cc2c(cc1OC)[C@@H]1C(=O)c3ccc4oc(C(C)C)cc4c3OC1CO2 (stereo partly specified)	.	0.291µM*	0.651µM*	.	.	.
COc1cc2c(cc1OC)C1C(=O)c3ccc4c(c3OC1CO2)CC(C(C)C)O4 (stereo unspecified)	.	0.0326µM*	0.184µM*	13.1	-67.7*	37.1
COC(=O)C1=C(c2cccc(OCc3ccccc3)c2)C[C@@H]2CC[C@H]1N2C(=O)NCCN1CCOCC1	1.4%	?	16.4µM*	-2.4	-13.4	-0.1
CCC1(c2ccccc2)C(=O)NC(=O)N(C(=O)c2ccccc2)C1=O (stereo unspecified)	.	-21.2%	-18.6%	2.7	.	.
COc1ccc(-n2c(/C=C/c3ccc(O)c(OC)c3)nc3ccccc3c2=O)cc1	-4.4%	25.9µM*	20.6µM*	8.7	-66.9*	61.1
O=c1nc(/C=C/c2ccc(Cl)cc2Cl)cc(C(F)(F)F)[nH]1	-6.2%	?	-12.7%	-2.7	-87.4*	-3.3
COc1ccc(OC)c2c1CCC1NCCOC21 (stereo unspecified)	-0.9%	-8.2%	-2.4%	-14.9	7.0	-28.3
Cc1cc(Cl)ccc1C(=O)C1CCCN(Cc2ccon2)C1 (stereo unspecified)	.	?	?	-11.4	-9.7	-6.9
